In the library only some 5.9% were active in any assay of this set; here they are far more common.
GLP-1R agonist: qHTS of GLP-1 Receptor Agonists; HEK293 GLP-1R CRE-luciferase, luminescence, 4-6 h; cells express a hypersensitive GLP-1R form; Potency, µM (titrated, usually from 45.6 µM), inactives show at the highest dose activation, hits mostly activators; AID 624172, 2012; Glucagon-like peptide 1 receptor (Homo sapiens), P43220; 380,000 tested, 0.007% active; further: % of control where 0% means no effect
RORg inh: qHTS for inhibitors of ROR gamma transcriptional activity. 310,000 tested, 5.4% active. Potency, µM (series often up to 53.6 µM), inactives show at the top dose activity change, negative = inhibition, most hits filed as inhibitors. Drosophila S2 Gal4-RORgamma UAS-luciferase reporter, 20 h. AID 2551, 2010; further: on the % scale 0 is the no-effect control and ±100 the full control effect; nearly all actives have a fitted effect of over 60% in size
Target sequence (P51450 whole entry, looked up, the tested form may be a part): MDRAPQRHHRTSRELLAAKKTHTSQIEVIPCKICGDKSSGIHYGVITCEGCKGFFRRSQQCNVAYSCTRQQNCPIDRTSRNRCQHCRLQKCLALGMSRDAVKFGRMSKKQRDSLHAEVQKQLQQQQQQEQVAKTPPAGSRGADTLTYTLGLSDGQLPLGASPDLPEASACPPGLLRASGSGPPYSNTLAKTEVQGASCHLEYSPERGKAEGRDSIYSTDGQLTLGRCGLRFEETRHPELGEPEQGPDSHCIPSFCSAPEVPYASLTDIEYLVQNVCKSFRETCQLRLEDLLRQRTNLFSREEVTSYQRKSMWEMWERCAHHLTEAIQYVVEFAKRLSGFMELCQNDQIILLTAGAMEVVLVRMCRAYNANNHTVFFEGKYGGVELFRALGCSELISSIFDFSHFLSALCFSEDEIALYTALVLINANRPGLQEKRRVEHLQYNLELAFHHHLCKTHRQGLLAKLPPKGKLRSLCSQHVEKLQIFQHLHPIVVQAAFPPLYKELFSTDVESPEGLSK
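Compounds are pin-transferred onto Drosophila Schneider cells expressing a copper-inducible Gal4–ROR gamma transactivation domain fusion. After 1 hr, copper sulfate is added to 700 uM final; luciferase is read 20 hr later.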
VP16 counter: VP16 counterscreen qHTS for inhibitors of ROR gamma transcriptional activity | Potency, µM (highest dose often 53.6 µM), inactives show at the top dose activity, negative = inhibition, usual class: inhibitors | Drosophila S2 Gal4-VP16 UAS-luciferase, luminescence, 20 h | AID 2546, 2010 | 310,000 tested, 3.5% active;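 further: Gal4-VP16 expression switched on by copper sulfate through the metallothionein promoter; on the % scale 0 is the no-effect control and ±100 the full control effect; nearly all actives have a fitted effect of over 50% in size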
HEK293 tox: qHTS of GLP-1 Receptor Inverse Agonists: Cytotox Screen; Potency, µM (top dose mostly 38.3 µM), for inactives: top-dose activity change, negative = inhibition, usual class: inhibitors; AID 624418, 2012; HEK293 cAMP-luciferase reporter cells, luminescence, 24 h; 410,000 tested, 0.13% active;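 further: loss of luciferase light is scored as toxicity; on the % scale 0 is the no-effect control and ±100 the full control effect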
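Step one: seed cells (200 cells/uL, DMEM with 10% Nu serum, 1% pen-strep). Step two: 12-hour incubation at 37 deg C. Step three: pin 23 nL compound, incubate 24 hr. Step four: add luciferase reagent, read luminescence 12 min later.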
GLP-1R inv ag: qHTS of GLP-1 Receptor Inverse Agonists (Inhibition Mode); Glucagon-like peptide 1 receptor (Homo sapiens), P43220; HEK293 GLP-1R CRE-luciferase, luminescence, 24 h; GLP-1R form is constitutively active; Potency, µM (doses to about 38.3 µM), for the others: at the top dose activity change, negative = inhibition, actives largely listed as inhibitors; 410,000 tested, 1.6% active; AID 624417, 2012; further: on the % scale 0 is the no-effect control and ±100 the full control effect; nearly all actives have a fitted effect of over 55% in size
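Luminescence readout: a drop in cAMP-driven luciferase signal flags inverse agonism at a constitutively active GLP-1R stably expressed in HEK293. Compound exposure lasted 24 hr at 37 deg C, 5% CO2.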
Numbers without * were called inactive; ? = inconclusive; nt = no result given; [ ] = remark or other dose. The call rests on the fitted dose curve; in most records, active means well fitted curve in the direction sought with a large enough effect; inconclusive means small, poorly fitted or top-dose-only effect, or another doubt; inactive means no such curve, though single readings can be large; an effect the other way counts as inactive or inconclusive. Potency means the concentration at half of the fitted maximal effect.

SMILES	GLP-1R agonist	RORg inh	VP16 counter	HEK293 tox	GLP-1R inv ag
COc1ccccc1NS(=O)(=O)c1cccc(C(=O)N/N=C/c2cn(-c3ccccc3)nc2-c2ccccc2)c1	7%	1.6µM*	6.3µM*	4%	-14%
Cc1cccc(NC(=S)NC(C)CCc2ccccc2)c1 (stereo not drawn)	11%	7.1µM*	3.2µM*	?	?
CCc1ccc(NC(=O)C(C)Oc2nnc(-c3cccs3)c(-c3cccs3)n2)cc1 (stereo not drawn)	0%	39%	5%	-18%	10µM*
NC(N)=N/N=C/c1ccc(OCc2ccccc2Cl)cc1	-23%	?	?	?	11µM*
CC(=O)N1CCc2cc(S(=O)(=O)Nc3cccc(C(F)(F)F)c3)ccc21	8%	?	5µM*	-15%	?
Nc1cnn([C@@H]2O[C@H](CO)[C@@H](O)[C@H]2O)c(=O)n1	nt	5%	5%	nt	nt
CC(C)N(C(=S)NC1CCCCC1)c1ccccc1	nt	11µM*	?	nt	nt
COc1ccc(-c2cc3nc(CCl)[nH]c(=O)c3s2)cc1	-3%	?	10µM*	0%	?
Cc1cc(/C=N/NC(=O)C(O)(c2ccccc2)c2ccccc2)c(C)n1-c1cccc(C(=O)O)c1	-2%	-9%	6%	5%	13%
CCn1c(=O)cc(OCC(=O)NCc2ccc(C)o2)c2ccccc21	19%	14µM*	7%	2%	0%
CCN1C(=O)[C@H]2[C@@H](c3ccc(OC)cc3)N[C@]3(CCCN(Cc4ccc(C(F)(F)F)cc4)C3=O)[C@H]2C1=O	0%	nt	nt	0%	0%
O=C1/C(=C/c2cccnc2)CCC/C1=C\c1cccnc1	-24%	1.3µM*	2.5µM*	?	?
O=C(COc1ccc2ccccc2c1)Nc1nc2ccccc2[nH]1	-23%	?	?	-13%	-23%
CCC(C(=O)NC1CCCC1)n1c(SCc2cccc(C)c2)nc2ccncc21 (stereo not drawn)	3%	10µM*	-4%	8%	?
CCOC(=O)c1ccc(Nc2c(-c3ccc(O)cc3)nc3nc[nH]n23)cc1	nt	nt	nt	1%	7%
CCOc1ccc(NC(=S)NC(=O)c2cccnc2)c([N+](=O)[O-])c1	1%	20µM*	18µM*	-16%	7%
CCOC(=O)C1=C(C)N=C2SCCC(=O)N2[C@@H]1c1cccs1	1%	-18%	5%	-2%	-15%
Cc1ccc2cc3cc(C(=O)NC4CCCCC4)oc3nc2c1	-2%	0.56µM*	?	-21%	7%
CNC(=S)N/N=C/c1ccc2c(c1)OCCO2	9%	?	0.63µM*	?	-7%
Cc1c(C(=O)O/N=C(\N)c2ccccn2)cccc1[N+](=O)[O-]	0%	-38%	-21%	?	?
CCn1c(=S)[nH]c2scc(-c3cccs3)c2c1=O	5%	0.71µM*	3.2µM*	?	8%
COc1ccc(NCc2cc3cc4c(cc3n(CC(=O)Nc3ccc(F)cc3F)c2=O)OCO4)cc1	nt	nt	nt	-10%	-8%
CCOc1cc(CNCCSc2nnnn2C)cc(Br)c1OCc1ccccc1F	19%	13%	-15%	-24%	?
CCCCOC(=O)c1ccc(NC(=O)c2cnccn2)cc1	-8%	8%	16%	-11%	10%
COCCCNCCCCOc1ccc(Br)cc1C	0%	-35%	8%	-4%	2.8µM*
SMILES	GLP-1R agonist	RORg inh	VP16 counter	HEK293 tox	GLP-1R inv ag
Cc1cc(N)n(-c2ncnc3scc(-c4ccc(Cl)cc4)c23)n1	-3%	-23%	-10%	-13%	5%
CSc1nc2oc3c(c2c2nncn12)CC(C)(C)SC3	3%	-99%	13µM*	-4%	2%
COc1cccc(C2=Nn3c(nnc3-c3cc(OC)cc(OC)c3)SC2)c1	nt	-8%	-7%	nt	nt
Cc1cc(C(=O)NC(=S)Nc2cccc(NC(=O)C(C)C)c2)ccc1[N+](=O)[O-]	-15%	10µM*	?	0%	0%
Cc1cc(C(=O)CN2C(=O)c3ccccc3S2(=O)=O)c(C)n1-c1ccccc1	-17%	11µM*	11µM*	8%	1.4µM*
CCCCC/C=C\C\C=C/C=C/C=C/[C@@H](SCC(N)C(=O)NCC(=O)O)[C@@H](O)CCCC(=O)O (stereo partly drawn)	nt	0%	-2%	nt	nt
Cc1cc(NC(=O)CSCc2nc(-c3cccc(F)c3)oc2C)no1	7%	1%	-21%	-16%	3%
Cc1occc1C(=O)N/N=C/c1ccc(-c2ccccc2)cc1	3%	13µM*	?	-3%	?
O=C1CCCC=C1[C@@H](O)C1CCCCC1	nt	-8%[10 µM]	-5%[10 µM]	nt	nt
CC[C@H](C)[C@H](N)C(=O)N[C@@H](CCCNC(=N)N)C(=O)N[C@@H](CCC(N)=O)C(=O)NCC(=O)N1CCC[C@H]1C(=O)N[C@@H](CCCCN)C(=O)N[C@@H](CCC(=O)O)C(=O)N1CCC[C@H]1C(=O)N[C@@H](Cc1ccccc1)C(=O)N[C@@H](CCCNC(=N)N)C(=O)N[C@@H](CC(=O)O)C(=O)N[C@@H](Cc1ccc(O)cc1)C(=O)N[C@H](C(=O)N[C@@H](CC(=O)O)C(=O)N[C@@H](CCCNC(=N)N)C(=O)N[C@@H](Cc1ccccc1)C(=O)N[C@@H](Cc1ccc(O)cc1)C(=O)N[C@@H](CCCCN)C(=O)N[C@H](C(=O)N[C@@H](CC(C)C)C(=O)O)[C@@H](C)O)C(C)C	nt	5%	-3%	nt	nt
O=[N+]([O-])c1ccc(/C=N/NC(=S)Nc2ccccc2C(F)(F)F)o1	2%	11µM*	?	-28%	10%
S=C(NCc1ccc(Cl)cc1)NCc1ccco1	13%	7.1µM*	10µM*	?	?
CCOC(=O)c1c(C)c(-c2ccccc2)n(CC(=O)NCCc2cccc(C)c2)c1C	-1%	nt	nt	0%	-7%
Cc1ccc(C)c(SCC(=O)Nc2cc(S(=O)(=O)N3CCOCC3)ccc2C)c1	-2%	nt	nt	-17%	?
COc1ccc(-c2[nH]c(-c3ccc(O)cc3)nc2-c2ccccc2)cc1	nt	nt	nt	-18%	?
CC(C)Nc1nc(Oc2ccc(Cl)cc2Cl)cc(C(F)(F)F)n1	4%	25µM*	?	-31%	-3%
Cn1c(Oc2ccc(F)cc2)c(C=O)c2ccccc21	5%	14%	0%	-12%	10µM*
CCN(CC)S(=O)(=O)c1ccc(N/N=C/c2cccnc2)nc1	9%	18%	2%	-10%	2%
S=C(NCCc1ccc(Cl)cc1)NC1CCCC1	13%	2µM*	6.3µM*	?	?
COc1ccc(-n2cc(C(=O)OCc3ccc(F)c(F)c3)c3ccccc3c2=O)cc1	nt	nt	nt	13%	-6%
